“And” between values parts separate entries of the source, which are not always exact repeats. Identical values can stand only once. The campaign covered roughly 360,000 compounds. About 11,000 (3.1%) were called active. No stated cut-off is given here; in the data, active means activity change below about -30%; inactive means the rest. For the sample, actives were picked, then their nearest neighbours and some compounds at random.
On the % scale 0 is the no-effect control and ±100 the full control effect.

Chain of D(1A) dopamine receptor (Homo sapiens) (P21728 whole entry, looked up): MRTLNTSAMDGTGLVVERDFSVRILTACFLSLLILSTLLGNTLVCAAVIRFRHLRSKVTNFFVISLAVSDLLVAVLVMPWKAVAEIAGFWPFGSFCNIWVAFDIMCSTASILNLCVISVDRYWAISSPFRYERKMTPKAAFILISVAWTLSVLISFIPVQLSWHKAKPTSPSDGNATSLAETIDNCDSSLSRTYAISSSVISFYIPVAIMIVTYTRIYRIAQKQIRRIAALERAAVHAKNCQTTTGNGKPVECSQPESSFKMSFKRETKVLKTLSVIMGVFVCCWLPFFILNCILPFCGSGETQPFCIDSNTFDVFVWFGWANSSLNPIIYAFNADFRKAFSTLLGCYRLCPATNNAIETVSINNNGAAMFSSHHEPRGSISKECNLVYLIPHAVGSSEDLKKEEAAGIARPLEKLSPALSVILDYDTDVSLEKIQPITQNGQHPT

This assay addresses D(1A) dopamine receptor (Homo sapiens) (UniProt P21728). Nature of the assay: Antagonist of Human D 1 Dopamine Receptor: qHTS. The following applies: HEK293 TREx D1 cells, calcium flux, dopamine EC80; at 10 µM; stronger effect = lower value. The method in brief:
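Tetracycline-induced HEK293 T-REx cells with force-coupled D1 receptor were loaded with a no-wash calcium dye. Compound was added after a 10 s baseline and read kinetically for 180 s; EC80 dopamine was then added and calcium flux followed another 180 s.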
On the technique in general: In qHTS, concentration-response curves come from the screen itself.
Regarding `COc1ccc(CCN2C(=O)c3[nH]nc(-c4ccccc4O)c3C2c2ccc(C)cc2)cc1OC` (configuration not stated), the activity change, negative = inhibition was -3.51% (inactive).

With `CCN1CCN(CC(=O)Nc2sc3c(c2C#N)CCC3)CC1`, the activity change, negative = inhibition was -11.5% (inactive).

As for `COc1ccccc1-c1ccnc2[nH]n(-c3ccccc3)c(=O)c12`, the activity change, negative = inhibition is -7.97% (inactive).

For `CCN1CCN(CCCNC(=O)c2cnn(-c3ccc(C)cc3C)c2C2CCN(C(=O)OC(C)(C)C)CC2)CC1`, the activity change, negative = inhibition is 6.05% (inactive).

Take `COc1cc(NC(=O)c2cc(C3CC3)nc3c2c(C)nn3-c2ccccc2)cc(OC)c1`: the activity change, negative = inhibition was 0.344% (inactive).

In the case of `CCOc1c2ccc(C(=O)NCc3ccc4c(c3)OCO4)cc2nn1C`, the activity change, negative = inhibition was 3.09% (inactive).

For `COc1cccc(CNS(=O)(=O)c2ccc3c(c2)CC(C)N3C(=O)C2CCC2)c1` (configuration not stated), the activity change, negative = inhibition is -10.7% (inactive) and -1% (inactive).

In the case of `S=C(NCc1cccs1)Nc1ccc(Cl)cc1`, the activity change, negative = inhibition is -26.2% (inactive).

Regarding `CC(C)c1ccc(NC(=O)NC2CCCCC2)cc1`, the activity change, negative = inhibition is -4.57% (inactive).

As for `CCOc1ccccc1N(CC)C(=O)Nc1cn(C)c(=O)c2ccccc12`, the activity change, negative = inhibition is -33.9% (active).

Turning to `COc1ccc(CNC(=O)Cn2nnc(-c3ccc(S(C)(=O)=O)cc3)n2)cc1`, the activity change, negative = inhibition was 15.1% (inactive).

As for `O=C(Nc1ncccc1O)c1ccc(C(=O)c2ccccc2)cc1`, the activity change, negative = inhibition is -8.68% (inactive).

Take `Cc1cccc(N2CCN(C(=O)c3ccc(Nc4nc5ccccc5n5nnnc45)cc3)CC2)c1C`: the activity change, negative = inhibition was -6.91% (inactive).

As to `CCOc1cc(NC(=O)Nc2ccccc2)c(OCC)cc1NC(=O)CC`, the activity change, negative = inhibition is 0.545% (inactive).

In the case of `CCC(=O)N1CCN(c2ccccc2NC(=O)COc2cccc(C)c2C)CC1`, the activity change, negative = inhibition is 3.4% (inactive).

In the case of `COc1ccc(CNc2nc(-c3ccc(Cl)cc3)cc(C(F)(F)F)n2)cc1`, the activity change, negative = inhibition is -13.9% (inactive).

In the case of `CCOc1ccc(CNC(=O)CCc2c(C)nn(-c3ccc(N4CCCCC4)nn3)c2C)cc1`, the activity change, negative = inhibition was -12.9% (inactive).

In the case of `CN(C)CCCn1c(SCCN2C(=O)c3ccccc3C2=O)nc2ccccc2c1=O`, the activity change, negative = inhibition was -51.8% (active).

On to `O=C(CCC(=O)N1CC2CCCN2c2ccccc21)NCc1ccccc1Cl` (configuration not stated), for which the activity change, negative = inhibition was -15.4% (inactive).

Consider `CC(C)CC(NS(=O)(=O)c1ccc2c(c1)oc(=O)n2C)C(=O)NCc1ccccc1Cl` (configuration not stated), for which the activity change, negative = inhibition was 14.8% (inactive).

`CCc1ccc(S(=O)(=O)c2nnn3c2nc(N2CCN(CC)CC2)c2sccc23)cc1`: the activity change, negative = inhibition is 8.88% (inactive).

Consider `COc1cc(C(CCN2CCN(c3ccccc3)CC2)c2c(OC)cc(OC)c3ccc(=O)oc23)cc(OC)c1OC` (configuration not stated), for which the activity change, negative = inhibition is -74% (active).

In the case of `CCc1cc2c(cc(C(=O)OC)n2Cc2nc(-c3ccc(C)cc3)oc2C)s1`, the activity change, negative = inhibition was 10.2% (inactive).

With `Cn1nc(C(F)(F)F)c(-c2ccc(F)cc2)c1NC(=O)CSCC(=O)O`, the activity change, negative = inhibition is 8.45% (inactive).

As for `COc1ccccc1C(=O)OCc1cc(=O)n2nc(-c3cccs3)sc2n1`, the activity change, negative = inhibition is -28% (inactive).

Turning to `Cc1ccc(C2CC(c3cccc(C)c3)n3nc(N)nc3N2)cc1` (configuration not stated), the activity change, negative = inhibition is 9.87% (inactive).

As for `Cc1oc2cc([N+](=O)[O-])c(O)c([N+](=O)[O-])c2c1C(=O)c1ccc(Br)cc1`, the activity change, negative = inhibition was -36.4% (active).

Consider `O=C(Cc1ccc(-n2c(=O)[nH]c3ccccc3c2=O)cc1)N1CCN(c2cccc(Cl)c2)CC1`, for which the activity change, negative = inhibition is -8.8% (inactive).

As to `N=c1n(Cc2ccc(Cl)cc2)c2ccccc2n1CC(O)c1ccco1` (configuration not stated), the activity change, negative = inhibition was -51.9% (active).

On to `CCSc1ncc(Cl)c(C(=O)Nc2c(C(=O)c3ccccc3)oc3ccccc23)n1`, for which the activity change, negative = inhibition is -6.04% (inactive).

On to `Cc1cccc(-n2ncc(C(=O)N3CCN(c4ccc(Cl)cc4)CC3)c2C2CCN(C(=O)OC(C)(C)C)CC2)c1`, for which the activity change, negative = inhibition was 1.41% (inactive).

As for `O=C(CN1C(=O)CCn2nc(-c3ccccc3)cc21)NCc1ccccc1`, the activity change, negative = inhibition is -7.67% (inactive).

On to `CNC(=O)CN1C(=O)c2cccnc2Sc2ccccc21`, for which the activity change, negative = inhibition was 2.47% (inactive).

Take `N#C/C(=C\c1cccnc1)C(=O)Nc1ccc(SC(F)F)cc1`: the activity change, negative = inhibition was -35.7% (active).

With `Cc1cccc(N2CCN(S(=O)(=O)c3ccc4[nH]c5c(c4c3)CCCCC5)CC2)c1C`, the activity change, negative = inhibition is 0.754% (inactive).

Take `O=S(=O)(c1ccccc1)c1nc(-c2ccccc2)oc1NCCCN1CCOCC1`: the activity change, negative = inhibition was -15% (inactive).

`CCc1ccc(NC(=O)c2nn(-c3ccc(C)cc3)c(=O)n(C)c2=O)cc1`: the activity change, negative = inhibition is -19.1% (inactive).

As for `Cc1ccc(-c2nnc(Nc3cccc(Br)c3)c3ccccc23)cc1S(=O)(=O)NCC1CCCO1` (configuration not stated), the activity change, negative = inhibition is -11.8% (inactive).

In the case of `CN1CCC(OC(=O)COc2ccc(Cl)cc2Cl)CC1`, the activity change, negative = inhibition is -9.08% (inactive).

Regarding `O=c1[nH]cnc2c1c(-c1ccccc1)cn2-c1ccc(F)cc1`, the activity change, negative = inhibition was -39.4% (active).

Take `Cc1oc(-c2ccccc2F)nc1CN1CCC(C(=O)NCCc2ccc(Cl)cc2)CC1`: the activity change, negative = inhibition was -10.2% (inactive).

Take `O=C(NCc1ccco1)C1CCCN(S(=O)(=O)c2cnc[nH]2)C1` (configuration not stated): the activity change, negative = inhibition is 6.39% (inactive).

For the compound `Cc1ccc([C@@H]2CC=C(C(=O)O)[C@H](c3cccc(Cl)c3)N2S(=O)(=O)c2ccc(C)cc2)cc1`, the activity change, negative = inhibition is -12.2% (inactive).

Take `CN(C)S(=O)(=O)c1cccc(NC(=O)Cc2ccsc2)c1`: the activity change, negative = inhibition is -5.36% (inactive).

Turning to `CC(=O)c1ccc(NC(=O)c2nc3nc(C)cc(C(F)F)n3n2)cc1`, the activity change, negative = inhibition was 6.33% (inactive).

As to `Cc1ccc(C)c(Cn2c(=O)n(CCC(=O)NCc3ccc4c(c3)OCO4)c(=O)c3sccc32)c1`, the activity change, negative = inhibition was -5.56% (inactive).

Take `O=C(CSc1nnc(SCc2ccc(F)cc2)s1)Nc1ccc(C(=O)O)cc1`: the activity change, negative = inhibition is 6.86% (inactive).

On to `Cc1ccc(C(=O)CS(C)(=O)=O)cc1`, for which the activity change, negative = inhibition is -33.3% (active).

For the compound `COc1cccc(-n2c(=O)c3c(C)c(C(=O)N(C)C)sc3n(Cc3cccc(C)c3)c2=O)c1`, the activity change, negative = inhibition is 4.64% (inactive).

Regarding `CC1CCN(c2ccc([N+](=O)[O-])c(SCCO)c2)CC1`, the activity change, negative = inhibition was -30.7% (active).

For `O=C(c1cnn(-c2ccc(F)cc2)c1-n1cccc1)N1CCN(c2ccc(F)cc2)CC1`, the activity change, negative = inhibition was 1.87% (inactive).

Take `COc1ccc(C(CNC(=O)COc2ccc([N+](=O)[O-])cc2)N2CCCCC2)cc1` (configuration not stated): the activity change, negative = inhibition is 6.98% (inactive).

On to `CC1CCCN(c2nc3c(S(=O)(=O)c4ccc(C(C)C)cc4)nnn3c3ccsc23)C1` (configuration not stated), for which the activity change, negative = inhibition was -10.6% (inactive).

Take `CCc1nn(CC(=O)NCC(C)c2ccccc2)c(=O)c2cc3occc3n12` (configuration not stated): the activity change, negative = inhibition is -32.7% (active).

For `CCOc1cccc(NC(=O)CSc2ncc(-c3ccc(Cl)cc3)[nH]2)c1`, the activity change, negative = inhibition is -2.12% (inactive).

With `Cc1cccc2c(=O)cc(CSc3ccccc3NC(=O)C(C)C)[nH]c12`, the activity change, negative = inhibition is -2.11% (inactive).

In the case of `CCCOc1ccc(-c2cccc(NS(=O)(=O)c3ccccc3)c2)nn1`, the activity change, negative = inhibition is -24.2% (inactive).

In the case of `CCc1nnc(NC(=O)c2ccc(S(=O)(=O)NC3CCCCC3)cc2)s1`, the activity change, negative = inhibition was 1.91% (inactive).

On to `N#Cc1nc(Nc2cc(F)cc(Cl)c2)nc(NC2CCCC2)n1`, for which the activity change, negative = inhibition was -27% (inactive).

Turning to `CCc1cccc(C)c1NS(=O)(=O)c1ccc(-c2cc(C)no2)s1`, the activity change, negative = inhibition is 24.4% (inactive).

With `[O-][n+]1c2c(nn1-c1ccc(Cl)c(Cl)c1)-c1nonc1CC2`, the activity change, negative = inhibition was -35.4% (active).

Take `Cc1ccccc1CNC(=O)CCCn1nc(C)c2sc3ccccc3c2c1=O`: the activity change, negative = inhibition is -0.115% (inactive).

For `CC(C)(C)C(=O)/C(C#N)=C/c1ccc(O)cc1`, the activity change, negative = inhibition was -33.6% (active).

Turning to `COc1cccc(-c2nc(CS(=O)(=O)CC(=O)N3CCN(c4cc(C)ccc4C)CC3)c(C)o2)c1`, the activity change, negative = inhibition was -16.9% (inactive).

Turning to `S=c1[nH]nc(NCCc2ccccc2)s1`, the activity change, negative = inhibition is 0.618% (inactive).

As for `Cc1ccc2c(=O)c(C(=O)c3cccc(Cl)c3)cn(CC(=O)NCc3ccccc3)c2n1`, the activity change, negative = inhibition is -33.4% (active).

For `CCOc1ccccc1C(=O)NCc1ccc2c(c1)CCN2C(=O)c1ccc(F)cc1`, the activity change, negative = inhibition is -20.6% (inactive).

As to `Cc1cccc(-c2ncc(CN3CCC(CO)(CCCc4ccccc4)CC3)cn2)c1`, the activity change, negative = inhibition is 16.2% (inactive).

In the case of `CC(C)NC(=O)/C(C#N)=C\c1ccc(N(C)C)c(Br)c1`, the activity change, negative = inhibition is -4.83% (inactive).

Consider `O=C1C=C(c2cccc(Cl)c2)C[C@@H](c2ccc(F)cc2)C1`, for which the activity change, negative = inhibition was -32% (active).

In the case of `Cc1cccc(-c2noc(CCC(=O)NC3CCCC3)n2)c1`, the activity change, negative = inhibition is -18.1% (inactive).

On to `COc1ccc(NC(=O)c2ccco2)cc1NC(=O)c1ccc(C#N)cc1F`, for which the activity change, negative = inhibition was -1.13% (inactive) and -9.12% (inactive).

Consider `CCOc1ccc(NC(=O)CCC(=O)N2CC(C)Oc3ccc(C)cc32)cc1` (configuration not stated), for which the activity change, negative = inhibition was -0.916% (inactive).

`CC(C)(O)C#Cc1ccc(CN2CCC(CO)(CCc3ccccc3)CC2)cc1`: the activity change, negative = inhibition was 10.7% (inactive).

`O=C(CCN1C(=O)c2ccccc2C1=O)NNC(=O)c1ccc(Cl)cc1Cl`: the activity change, negative = inhibition was -4.44% (inactive).

As to `CCOC(=O)C1CCCN(C(=O)c2ccc(-n3ccc4ccccc43)s2)C1` (configuration not stated), the activity change, negative = inhibition is -9.46% (inactive).

With `Cc1nc2c(c(C)nn2-c2ccccc2)c(C)c1CCC(=O)NCCc1ccc(Cl)cc1`, the activity change, negative = inhibition was -0.289% (inactive).

As for `Cc1ccc2nc(N3CCN(c4cccc(Cl)c4)CC3)c3nnnn3c2c1`, the activity change, negative = inhibition was -5.5% (inactive).

On to `COc1ccc(C2=NOC(COC(=O)c3ccc4ccccc4n3)C2)cc1` (configuration not stated), for which the activity change, negative = inhibition is -39.5% (active).

Take `COc1ccccc1CN1CCC(CNC(=O)c2cnn(-c3cccc(Cl)c3)c2C2CCN(C(=O)OC(C)(C)C)CC2)CC1`: the activity change, negative = inhibition was 3.93% (inactive).

With `O=C(CCCN1CCc2[nH]c3ccc(F)cc3c2C1)c1ccc(F)cc1`, the activity change, negative = inhibition was -73% (active).

As for `COc1cccc(C(=O)NCc2ccc3c(c2)CCN3C(=O)c2ccncc2)c1`, the activity change, negative = inhibition was -7.86% (inactive).

For the compound `O=C(NCCc1ccc(Cl)cc1Cl)c1cc([N+](=O)[O-])c[nH]c1=O`, the activity change, negative = inhibition was -1.06% (inactive).

Turning to `COC(=O)/C=C\C(=O)Nc1cccc([N+](=O)[O-])c1`, the activity change, negative = inhibition is 16.7% (inactive).

Consider `Cc1cccc(-n2ncc(C(=O)N3CCc4ccccc4C3)c2C2CCN(C(=O)OC(C)(C)C)CC2)c1`, for which the activity change, negative = inhibition was 7.17% (inactive).

For the compound `Cc1nc(SC(C)C)[nH]c(=O)c1Cc1ccccc1`, the activity change, negative = inhibition was -31.2% (active).

Turning to `COc1cc(OC)c2ccc(=O)oc2c1C(CCN1CCN(c2ccccc2)CC1)c1ccc2c(c1)OCO2` (configuration not stated), the activity change, negative = inhibition is -83.8% (active).

The values above are taken from PubChem BioAssay AID504652 (National Center for Advancing Translational Sciences (NCATS), 2011).
